Data as given in the supplement of paper PMC11732987, “Enantioselective OTUD7B fragment discovery through chemoproteomics screening and high-throughput optimisation” (Communications Chemistry, 2025).

Tests used:
Experiment in all cases: log2 ratio of Biotin-Ahx-Ub-VS probe labelling (fragment/DMSO); higher = less target engagement (more negative = stronger competition), active = hit call of the paper (q ≤ 0.05, log2 ratio ≤ -1)
Conditions in all cases: compound concentration: 200 uM; treatment time: 3 h
[1] = target: T1, USP42 (UniProt Q9H9J4)
T1 sequence (whole entry): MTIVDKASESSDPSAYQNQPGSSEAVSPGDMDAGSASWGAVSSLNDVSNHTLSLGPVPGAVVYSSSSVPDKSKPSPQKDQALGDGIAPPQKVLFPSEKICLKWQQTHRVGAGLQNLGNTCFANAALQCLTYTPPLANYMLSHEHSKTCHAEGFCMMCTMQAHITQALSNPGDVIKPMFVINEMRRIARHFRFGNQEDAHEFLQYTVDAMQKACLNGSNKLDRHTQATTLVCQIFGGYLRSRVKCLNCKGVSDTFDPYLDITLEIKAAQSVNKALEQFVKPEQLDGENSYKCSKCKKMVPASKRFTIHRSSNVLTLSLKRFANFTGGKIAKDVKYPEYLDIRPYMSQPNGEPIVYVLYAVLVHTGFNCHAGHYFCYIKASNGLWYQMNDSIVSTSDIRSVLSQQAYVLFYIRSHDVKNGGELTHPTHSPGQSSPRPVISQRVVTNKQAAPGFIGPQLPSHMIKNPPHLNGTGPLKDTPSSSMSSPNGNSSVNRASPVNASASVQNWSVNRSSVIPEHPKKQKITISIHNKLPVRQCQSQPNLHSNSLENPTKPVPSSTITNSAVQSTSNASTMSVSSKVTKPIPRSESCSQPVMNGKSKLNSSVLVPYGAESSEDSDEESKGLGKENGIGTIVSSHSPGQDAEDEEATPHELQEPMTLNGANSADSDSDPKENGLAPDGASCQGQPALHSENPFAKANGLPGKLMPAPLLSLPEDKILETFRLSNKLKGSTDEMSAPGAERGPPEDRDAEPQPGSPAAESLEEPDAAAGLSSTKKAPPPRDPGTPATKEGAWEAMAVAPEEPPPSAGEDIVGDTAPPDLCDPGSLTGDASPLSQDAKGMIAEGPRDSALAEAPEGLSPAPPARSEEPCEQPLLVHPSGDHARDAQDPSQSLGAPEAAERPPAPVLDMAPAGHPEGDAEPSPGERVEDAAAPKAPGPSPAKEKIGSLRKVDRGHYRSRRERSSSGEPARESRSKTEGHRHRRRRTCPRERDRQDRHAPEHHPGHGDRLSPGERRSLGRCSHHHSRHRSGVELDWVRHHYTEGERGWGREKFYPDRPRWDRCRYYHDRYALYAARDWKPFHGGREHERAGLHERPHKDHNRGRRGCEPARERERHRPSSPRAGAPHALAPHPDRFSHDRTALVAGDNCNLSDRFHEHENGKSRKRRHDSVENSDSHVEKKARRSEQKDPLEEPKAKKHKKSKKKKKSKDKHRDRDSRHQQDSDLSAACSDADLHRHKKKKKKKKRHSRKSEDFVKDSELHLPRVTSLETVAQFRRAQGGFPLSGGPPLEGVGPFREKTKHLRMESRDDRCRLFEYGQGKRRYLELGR
In short: (§1)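 HEK293T lysate (495 µg per sample, in Tris/CHAPS/IGEPAL buffer with protease inhibitors) was treated in triplicate with fragment at 200 µM or with DMSO for 3 h. It was then treated with Biotin-Ahx-Ub-VS (0.5 µM final) for 1 h. Labelled DUBs were NeutrAvidin-enriched, digested with LysC and trypsin, and run by diaPASEF LC-MS/MS. Spectronaut label-free quantities were global-median-normalised. Values are average log2 ratios fragment/DMSO by unpaired t-test, using proteins with ≥2 unique peptides.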

[2] = target: USP46 (UniProt P62068)
Sequence of USP46 (P62068 whole entry): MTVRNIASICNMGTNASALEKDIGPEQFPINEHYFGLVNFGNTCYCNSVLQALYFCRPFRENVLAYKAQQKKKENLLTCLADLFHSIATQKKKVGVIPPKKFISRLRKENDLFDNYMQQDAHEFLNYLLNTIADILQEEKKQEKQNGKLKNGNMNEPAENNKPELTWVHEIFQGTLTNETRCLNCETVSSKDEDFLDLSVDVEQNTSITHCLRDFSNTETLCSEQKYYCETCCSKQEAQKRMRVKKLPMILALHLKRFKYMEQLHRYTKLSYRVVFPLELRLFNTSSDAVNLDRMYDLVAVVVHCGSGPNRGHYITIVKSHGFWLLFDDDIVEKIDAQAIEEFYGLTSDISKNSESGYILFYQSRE
In short: as §1

[3] = target: T2, USP47 (UniProt Q96K76)
T2 sequence (whole entry): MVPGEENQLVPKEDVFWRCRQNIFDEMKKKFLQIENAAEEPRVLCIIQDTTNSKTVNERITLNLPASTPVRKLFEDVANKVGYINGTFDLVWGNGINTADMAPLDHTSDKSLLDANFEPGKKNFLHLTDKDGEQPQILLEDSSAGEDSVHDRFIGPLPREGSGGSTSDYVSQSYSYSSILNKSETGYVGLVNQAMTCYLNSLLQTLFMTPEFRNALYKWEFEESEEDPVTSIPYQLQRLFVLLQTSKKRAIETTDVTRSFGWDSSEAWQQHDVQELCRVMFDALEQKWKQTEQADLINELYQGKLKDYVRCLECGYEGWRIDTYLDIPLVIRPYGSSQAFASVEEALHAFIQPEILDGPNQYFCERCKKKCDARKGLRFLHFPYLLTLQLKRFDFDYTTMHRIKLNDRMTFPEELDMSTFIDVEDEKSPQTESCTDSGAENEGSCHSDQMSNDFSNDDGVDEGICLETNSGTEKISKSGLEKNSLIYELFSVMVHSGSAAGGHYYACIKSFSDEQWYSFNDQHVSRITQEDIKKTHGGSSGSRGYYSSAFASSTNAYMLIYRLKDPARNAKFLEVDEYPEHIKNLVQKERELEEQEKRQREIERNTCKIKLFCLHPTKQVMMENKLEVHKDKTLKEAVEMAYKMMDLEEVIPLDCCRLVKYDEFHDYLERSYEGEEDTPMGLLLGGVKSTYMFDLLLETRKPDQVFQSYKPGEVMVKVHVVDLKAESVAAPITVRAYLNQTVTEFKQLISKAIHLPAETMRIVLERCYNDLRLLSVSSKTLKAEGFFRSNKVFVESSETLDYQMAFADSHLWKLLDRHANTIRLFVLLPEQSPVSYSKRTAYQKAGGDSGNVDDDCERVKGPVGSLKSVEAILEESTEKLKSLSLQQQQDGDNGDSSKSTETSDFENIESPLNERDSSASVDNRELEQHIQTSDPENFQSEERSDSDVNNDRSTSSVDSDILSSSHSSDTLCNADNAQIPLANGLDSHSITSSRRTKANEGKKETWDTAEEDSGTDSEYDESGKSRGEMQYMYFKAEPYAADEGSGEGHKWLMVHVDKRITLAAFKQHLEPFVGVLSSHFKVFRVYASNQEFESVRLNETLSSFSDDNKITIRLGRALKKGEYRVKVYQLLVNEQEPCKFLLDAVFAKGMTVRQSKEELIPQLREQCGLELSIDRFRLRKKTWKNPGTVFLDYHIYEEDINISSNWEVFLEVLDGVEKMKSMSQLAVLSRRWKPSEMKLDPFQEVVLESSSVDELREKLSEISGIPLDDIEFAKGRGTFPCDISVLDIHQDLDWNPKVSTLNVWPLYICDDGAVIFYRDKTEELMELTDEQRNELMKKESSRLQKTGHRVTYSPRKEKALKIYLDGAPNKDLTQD
In short: as §1

[4] = target: T3, USP48 (UniProt Q86UV5)
T3 sequence (whole entry): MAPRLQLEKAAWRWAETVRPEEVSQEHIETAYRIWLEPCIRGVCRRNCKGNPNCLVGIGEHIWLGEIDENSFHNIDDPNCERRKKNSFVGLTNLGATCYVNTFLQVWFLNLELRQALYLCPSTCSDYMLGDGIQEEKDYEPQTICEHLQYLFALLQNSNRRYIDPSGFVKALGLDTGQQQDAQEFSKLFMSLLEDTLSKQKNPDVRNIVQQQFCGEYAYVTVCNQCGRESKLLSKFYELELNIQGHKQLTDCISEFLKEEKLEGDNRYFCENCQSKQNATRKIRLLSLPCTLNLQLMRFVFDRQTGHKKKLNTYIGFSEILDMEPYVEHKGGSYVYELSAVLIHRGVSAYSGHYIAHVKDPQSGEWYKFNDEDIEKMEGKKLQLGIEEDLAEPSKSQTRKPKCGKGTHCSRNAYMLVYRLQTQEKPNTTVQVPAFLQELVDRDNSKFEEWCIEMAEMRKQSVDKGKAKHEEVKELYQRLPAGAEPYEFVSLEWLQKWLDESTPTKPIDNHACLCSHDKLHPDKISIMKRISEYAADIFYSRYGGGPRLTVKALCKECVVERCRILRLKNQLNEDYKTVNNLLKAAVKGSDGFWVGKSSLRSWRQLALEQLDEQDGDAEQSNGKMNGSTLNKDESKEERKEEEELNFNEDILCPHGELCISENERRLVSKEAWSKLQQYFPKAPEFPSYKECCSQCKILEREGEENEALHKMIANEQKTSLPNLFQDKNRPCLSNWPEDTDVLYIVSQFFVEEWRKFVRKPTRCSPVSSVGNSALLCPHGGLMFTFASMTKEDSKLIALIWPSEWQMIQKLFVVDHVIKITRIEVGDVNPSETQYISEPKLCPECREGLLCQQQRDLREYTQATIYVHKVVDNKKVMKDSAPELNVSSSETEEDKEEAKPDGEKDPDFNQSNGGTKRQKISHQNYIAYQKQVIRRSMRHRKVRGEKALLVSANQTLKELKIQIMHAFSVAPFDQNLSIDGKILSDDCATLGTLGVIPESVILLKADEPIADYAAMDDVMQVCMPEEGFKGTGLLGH
In short: as §1

[5] = target: T4, USP5 (UniProt P45974)
T4 sequence (whole entry): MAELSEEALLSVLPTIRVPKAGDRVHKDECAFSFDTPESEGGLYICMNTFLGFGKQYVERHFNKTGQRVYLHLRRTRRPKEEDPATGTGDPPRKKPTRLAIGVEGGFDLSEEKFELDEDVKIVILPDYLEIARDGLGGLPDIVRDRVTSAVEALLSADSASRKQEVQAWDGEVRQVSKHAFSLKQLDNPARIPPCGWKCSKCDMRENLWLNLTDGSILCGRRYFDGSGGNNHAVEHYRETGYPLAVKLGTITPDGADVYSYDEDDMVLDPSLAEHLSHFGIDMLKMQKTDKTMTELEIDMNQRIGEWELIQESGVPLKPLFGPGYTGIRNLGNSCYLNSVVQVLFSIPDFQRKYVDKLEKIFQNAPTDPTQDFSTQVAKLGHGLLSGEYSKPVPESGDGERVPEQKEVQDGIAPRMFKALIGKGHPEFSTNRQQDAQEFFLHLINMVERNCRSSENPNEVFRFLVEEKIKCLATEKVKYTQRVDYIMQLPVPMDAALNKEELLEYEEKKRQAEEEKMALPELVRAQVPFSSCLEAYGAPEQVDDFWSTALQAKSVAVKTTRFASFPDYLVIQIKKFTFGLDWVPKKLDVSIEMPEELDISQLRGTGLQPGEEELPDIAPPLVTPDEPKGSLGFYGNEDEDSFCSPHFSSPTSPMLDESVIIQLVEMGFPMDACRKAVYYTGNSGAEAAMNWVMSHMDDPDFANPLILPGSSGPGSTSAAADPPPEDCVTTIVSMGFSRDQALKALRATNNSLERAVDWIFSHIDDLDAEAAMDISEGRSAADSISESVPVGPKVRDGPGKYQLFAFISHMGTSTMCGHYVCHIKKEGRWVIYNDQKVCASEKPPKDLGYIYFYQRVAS
In short: as §1

[6] = target: USP54 (UniProt Q70EL1)
Sequence of USP54 (Q70EL1 whole entry): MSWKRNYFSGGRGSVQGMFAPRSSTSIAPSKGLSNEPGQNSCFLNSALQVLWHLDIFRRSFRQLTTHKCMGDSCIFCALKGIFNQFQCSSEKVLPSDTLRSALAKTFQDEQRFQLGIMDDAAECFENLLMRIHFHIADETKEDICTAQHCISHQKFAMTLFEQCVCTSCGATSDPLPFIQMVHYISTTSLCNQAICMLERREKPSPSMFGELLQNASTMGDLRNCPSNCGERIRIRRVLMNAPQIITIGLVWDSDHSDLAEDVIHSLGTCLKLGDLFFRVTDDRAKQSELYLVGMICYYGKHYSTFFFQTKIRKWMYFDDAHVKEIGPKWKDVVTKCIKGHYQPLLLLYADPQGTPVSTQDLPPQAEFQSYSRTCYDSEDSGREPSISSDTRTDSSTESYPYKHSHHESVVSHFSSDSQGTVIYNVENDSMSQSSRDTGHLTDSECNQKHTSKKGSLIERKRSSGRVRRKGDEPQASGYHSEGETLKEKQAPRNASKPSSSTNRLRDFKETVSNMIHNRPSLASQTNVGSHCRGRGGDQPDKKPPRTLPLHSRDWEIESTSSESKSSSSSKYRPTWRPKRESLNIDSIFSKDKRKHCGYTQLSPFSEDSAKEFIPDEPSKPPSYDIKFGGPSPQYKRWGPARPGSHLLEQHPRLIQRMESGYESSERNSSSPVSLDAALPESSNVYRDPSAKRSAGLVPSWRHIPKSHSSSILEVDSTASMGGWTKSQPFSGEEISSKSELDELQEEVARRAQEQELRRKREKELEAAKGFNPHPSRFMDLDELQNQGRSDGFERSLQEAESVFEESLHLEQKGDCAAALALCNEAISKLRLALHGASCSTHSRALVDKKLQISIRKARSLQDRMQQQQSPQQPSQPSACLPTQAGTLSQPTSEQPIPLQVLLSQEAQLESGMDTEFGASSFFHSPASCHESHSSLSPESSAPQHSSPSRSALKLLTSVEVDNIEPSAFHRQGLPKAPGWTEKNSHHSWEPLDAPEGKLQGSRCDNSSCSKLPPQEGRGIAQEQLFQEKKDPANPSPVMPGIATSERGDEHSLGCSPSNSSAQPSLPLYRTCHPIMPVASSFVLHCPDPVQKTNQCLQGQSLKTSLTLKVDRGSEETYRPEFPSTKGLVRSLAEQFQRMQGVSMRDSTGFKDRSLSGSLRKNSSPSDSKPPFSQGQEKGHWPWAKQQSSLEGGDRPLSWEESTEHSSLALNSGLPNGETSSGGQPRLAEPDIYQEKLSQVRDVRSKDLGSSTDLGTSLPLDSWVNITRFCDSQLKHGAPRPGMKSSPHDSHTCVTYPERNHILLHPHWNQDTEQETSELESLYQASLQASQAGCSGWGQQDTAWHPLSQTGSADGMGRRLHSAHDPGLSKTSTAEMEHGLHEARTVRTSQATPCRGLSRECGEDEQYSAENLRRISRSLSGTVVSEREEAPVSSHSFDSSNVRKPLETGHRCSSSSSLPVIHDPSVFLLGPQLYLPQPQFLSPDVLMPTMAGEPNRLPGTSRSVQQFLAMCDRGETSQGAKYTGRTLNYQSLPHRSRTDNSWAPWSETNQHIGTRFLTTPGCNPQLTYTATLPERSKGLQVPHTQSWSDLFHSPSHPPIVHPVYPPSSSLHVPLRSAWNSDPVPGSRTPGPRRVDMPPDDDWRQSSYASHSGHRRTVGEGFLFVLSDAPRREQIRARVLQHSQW
In short: as §1

[7] = target: USP7 (UniProt Q93009)
Sequence of USP7 (Q93009 whole entry, looked up): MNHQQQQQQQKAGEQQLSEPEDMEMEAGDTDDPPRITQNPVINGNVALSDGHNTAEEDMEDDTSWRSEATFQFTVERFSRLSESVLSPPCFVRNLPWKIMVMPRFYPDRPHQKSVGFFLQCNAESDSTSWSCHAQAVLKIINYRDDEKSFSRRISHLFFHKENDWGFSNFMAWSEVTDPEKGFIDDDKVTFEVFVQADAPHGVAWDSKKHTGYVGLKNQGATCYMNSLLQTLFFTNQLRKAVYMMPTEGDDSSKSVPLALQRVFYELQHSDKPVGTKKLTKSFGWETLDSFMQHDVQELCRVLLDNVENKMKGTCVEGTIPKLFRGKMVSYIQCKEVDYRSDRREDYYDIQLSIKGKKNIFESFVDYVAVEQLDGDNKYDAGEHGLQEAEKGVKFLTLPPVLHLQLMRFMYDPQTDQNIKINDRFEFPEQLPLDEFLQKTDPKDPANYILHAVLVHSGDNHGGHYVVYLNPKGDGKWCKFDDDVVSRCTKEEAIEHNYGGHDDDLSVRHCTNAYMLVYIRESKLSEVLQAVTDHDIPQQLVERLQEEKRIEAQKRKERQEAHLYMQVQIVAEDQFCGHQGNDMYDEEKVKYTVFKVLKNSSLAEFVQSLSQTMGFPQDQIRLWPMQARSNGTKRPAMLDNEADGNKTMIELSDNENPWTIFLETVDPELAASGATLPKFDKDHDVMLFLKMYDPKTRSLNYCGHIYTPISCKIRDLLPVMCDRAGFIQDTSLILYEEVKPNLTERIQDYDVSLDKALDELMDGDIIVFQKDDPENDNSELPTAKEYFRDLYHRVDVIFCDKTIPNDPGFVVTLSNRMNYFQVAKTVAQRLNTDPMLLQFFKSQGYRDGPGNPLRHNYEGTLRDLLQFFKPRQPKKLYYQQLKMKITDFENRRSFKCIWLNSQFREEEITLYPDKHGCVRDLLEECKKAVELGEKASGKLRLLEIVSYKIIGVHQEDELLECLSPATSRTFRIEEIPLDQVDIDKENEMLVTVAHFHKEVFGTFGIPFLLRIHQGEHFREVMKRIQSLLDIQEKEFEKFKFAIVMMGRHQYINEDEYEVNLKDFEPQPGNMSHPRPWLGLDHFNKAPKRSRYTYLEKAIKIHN
In short: as §1

[8] = target: T5, USP8 (UniProt P40818)
T5 sequence (whole entry): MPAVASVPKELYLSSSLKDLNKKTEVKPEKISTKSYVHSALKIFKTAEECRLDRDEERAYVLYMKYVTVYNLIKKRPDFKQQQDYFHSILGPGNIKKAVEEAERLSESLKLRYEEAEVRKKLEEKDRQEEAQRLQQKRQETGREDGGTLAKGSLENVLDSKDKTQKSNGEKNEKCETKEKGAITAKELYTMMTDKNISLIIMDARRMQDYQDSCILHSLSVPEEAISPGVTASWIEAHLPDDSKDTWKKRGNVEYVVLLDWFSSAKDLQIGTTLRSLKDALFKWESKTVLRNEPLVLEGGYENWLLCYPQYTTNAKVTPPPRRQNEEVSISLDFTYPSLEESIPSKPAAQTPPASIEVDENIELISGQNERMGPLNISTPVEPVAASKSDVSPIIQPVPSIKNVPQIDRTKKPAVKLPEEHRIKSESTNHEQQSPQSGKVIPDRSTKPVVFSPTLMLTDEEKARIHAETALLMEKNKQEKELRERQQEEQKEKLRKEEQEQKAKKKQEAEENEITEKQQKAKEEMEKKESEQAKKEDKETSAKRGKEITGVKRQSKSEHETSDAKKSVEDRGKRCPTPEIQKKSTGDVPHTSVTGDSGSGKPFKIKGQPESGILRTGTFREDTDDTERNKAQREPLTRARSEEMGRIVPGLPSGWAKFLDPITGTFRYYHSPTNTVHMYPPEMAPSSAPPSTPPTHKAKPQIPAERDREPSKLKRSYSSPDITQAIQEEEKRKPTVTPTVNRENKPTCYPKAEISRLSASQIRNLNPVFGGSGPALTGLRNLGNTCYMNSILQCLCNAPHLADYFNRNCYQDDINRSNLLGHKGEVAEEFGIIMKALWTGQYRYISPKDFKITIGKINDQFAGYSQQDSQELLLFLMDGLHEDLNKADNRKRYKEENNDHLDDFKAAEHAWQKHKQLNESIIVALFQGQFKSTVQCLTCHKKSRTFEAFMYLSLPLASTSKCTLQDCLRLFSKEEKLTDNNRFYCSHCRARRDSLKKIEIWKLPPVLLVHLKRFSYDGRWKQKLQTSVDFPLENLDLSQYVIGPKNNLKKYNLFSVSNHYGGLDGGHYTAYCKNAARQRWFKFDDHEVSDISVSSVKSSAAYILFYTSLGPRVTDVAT
In short: as §1

[9] = target: USP9X (UniProt Q93008)
In short: as §1

[10] = target: UniProt O00487
Sequence of UniProt O00487 (O00487 whole entry): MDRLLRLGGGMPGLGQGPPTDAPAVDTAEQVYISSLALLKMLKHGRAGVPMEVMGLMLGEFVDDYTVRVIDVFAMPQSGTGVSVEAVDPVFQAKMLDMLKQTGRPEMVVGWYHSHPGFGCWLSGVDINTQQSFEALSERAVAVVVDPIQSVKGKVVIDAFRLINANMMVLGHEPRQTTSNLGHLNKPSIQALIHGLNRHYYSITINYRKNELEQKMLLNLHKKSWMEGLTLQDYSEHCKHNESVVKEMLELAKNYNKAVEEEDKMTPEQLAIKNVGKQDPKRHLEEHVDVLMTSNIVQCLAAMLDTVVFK
In short: as §1

Measured: log2 ratio of Biotin-Ahx-Ub-VS probe labelling

Cl.O=C(CCl)NCCc1ncc(F)cc1F
inactive: [1] -0.132 | [2] -0.0594 | [3] 0.122 | [4] -0.466 | [5] -0.0776 | [6] -0.439 | [7] -0.34 | [8] -0.607 | [9] -0.419 | [10] -0.24
